Several values for one entry are separate records, joined by “and”; a condition that tells them apart may be missing. Identical values can stand only once. Out of some 5,500 compounds screened, about 2,000 (36%) were called active. Inconclusive results (about 18%) are left out. Cut-off read from the data, not from the text of the source: active = normalized growth mostly below about 0.91 (no sharp cut-off); inconclusive = no clear call, values can overlap the other calls; inactive = mostly above about 0.92. Some of the results follow.
Experiment: chemical genetic growth profiling, strain panel (AID 1159580);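 note: tested at 20 µM; growth read once vehicle control cultures reached saturation at 30 °C; 1 = growth at the plate median or of vehicle wells; lower values mean less growth of the strain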
Conditions: S. cerevisiae deletion strains, growth OD

Measured: normalized growth

O=c1c(-c2ccc(O)cc2)coc2cc(O)ccc12
inactive: locus YAL013W, strain DEP1, stronger effect = lower value 0.964 | locus YAL021C, strain ccr4, stronger effect = lower value 0.996 | locus YAL026C, strain drs2, stronger effect = lower value 0.983 | locus YAL030W, strain snc1, stronger effect = lower value 0.989 | locus YAL040C, strain CLN3, stronger effect = lower value 1.01 | locus YBL061C, strain skt5, stronger effect = lower value 0.983 | locus YBR009C, strain hhf1, stronger effect = lower value 0.97 | locus YBR021W, strain FUR4, stronger effect = lower value 0.924 | locus YBR023C, strain chs3, stronger effect = lower value 0.978 | locus YBR171W, strain sec66, stronger effect = lower value 0.969 | locus YBR229C, strain ROT2, stronger effect = lower value 1.01 | locus YBR231C, strain swc5, stronger effect = lower value 0.986 | locus YBR279W, strain paf1, stronger effect = lower value 0.999 | locus YCL011C, strain gbp2, stronger effect = lower value 0.98 | locus YCL016C, strain dcc1, stronger effect = lower value 0.977 | locus YCL029C, strain bik1, stronger effect = lower value 0.983 | locus YCL061C, strain MRC1 (second series), stronger effect = lower value 1.01 | locus YCL061C, strain MRC1, stronger effect = lower value 0.975 | locus YCL069W, strain vba3, stronger effect = lower value 0.995 | locus YCR088W, strain abp1, stronger effect = lower value 0.987 | locus YDL005C, strain med2, stronger effect = lower value 0.976 | locus YDL035C, strain GPR1, stronger effect = lower value 1.01 | locus YDL040C, strain nat1, stronger effect = lower value 0.987 | locus YDL074C, strain BRE1, stronger effect = lower value 0.97 | locus YDL101C, strain DUN1, stronger effect = lower value 1.01 | locus YDL134C, strain PPH21, stronger effect = lower value 1 | locus YDL185W, strain tfp1, stronger effect = lower value 0.987 | locus YDL192W, strain arf1, stronger effect = lower value 1.01 | locus YDR001C, strain nth1, stronger effect = lower value 0.984 | locus YDR069C, strain doa4, stronger effect = lower value 0.985 | locus YDR101C, strain arx1, stronger effect = lower value 0.964 | locus YDR137W, strain rgp1, stronger effect = lower value 1 | locus YDR150W, strain NUM1, stronger effect = lower value 0.984 | locus YDR159W, strain sac3, stronger effect = lower value 0.974 | locus YDR162C, strain NBP2, stronger effect = lower value 1 | locus YDR195W, strain ref2 1.04 | locus YDR297W, strain sur2, stronger effect = lower value 0.978 | locus YDR318W, strain mcm21, stronger effect = lower value 0.99 | locus YDR334W, strain swr1, stronger effect = lower value 1 | locus YDR335W, strain msn5, stronger effect = lower value 0.992 | locus YDR363W, strain ESC2, stronger effect = lower value 1.01 | locus YDR388W, stronger effect = lower value 0.98 | locus YDR392W, strain spt3, stronger effect = lower value 0.849 | locus YDR502C, strain sam2, stronger effect = lower value 0.951 | locus YEL003W, strain gim4, stronger effect = lower value 0.989 | locus YEL037C, strain rad23, stronger effect = lower value 0.985 | locus YEL061C, strain CIN8 (second series), stronger effect = lower value 0.996 | locus YEL061C, strain CIN8, stronger effect = lower value 1.01 | locus YER002W, strain NOP16, stronger effect = lower value 0.992 | locus YER015W, strain faa2, stronger effect = lower value 0.993 | locus YER016W, strain bim1, stronger effect = lower value 0.982 | locus YER110C, stronger effect = lower value 0.974 | locus YER111C, strain swi4, stronger effect = lower value 0.98 | locus YER155C, strain BEM2 (second series), stronger effect = lower value 0.972 | locus YER155C, strain BEM2, stronger effect = lower value 0.992 | locus YER167W, strain BCK2, stronger effect = lower value 1 | locus YFR010W, strain ubp6, stronger effect = lower value 0.982 | locus YGL078C, strain dbp3, stronger effect = lower value 0.977 | locus YGL086W, strain mad1, stronger effect = lower value 0.969 | locus YGL167C, strain pmr1, stronger effect = lower value 0.981 | locus YGL173C, strain kem1, stronger effect = lower value 0.971 | locus YGL227W, strain vid30, stronger effect = lower value 0.984 | locus YGL240W, strain doc1, stronger effect = lower value 0.958 | locus YGL248W, strain PDE1, stronger effect = lower value 1.01 | locus YGL253W, strain hxk2, stronger effect = lower value 0.956 | locus YGR078C, strain PAC10, stronger effect = lower value 0.965 and 1.01 | locus YGR135W, strain pre9, stronger effect = lower value 0.957 | locus YGR229C, strain SMI1, stronger effect = lower value 0.974 | locus YGR252W, strain gcn5, stronger effect = lower value 0.825 | locus YHR013C, strain ard1, stronger effect = lower value 0.959 | locus YHR027C, strain rpn1, stronger effect = lower value 0.995 | locus YHR030C, strain SLT2, stronger effect = lower value 1.01 and 1.02 | locus YHR079C, strain IRE1 (second series), stronger effect = lower value 0.993 | locus YHR079C, strain IRE1, stronger effect = lower value 0.999 | locus YHR094C, strain hxt1, stronger effect = lower value 0.99 | locus YHR129C, strain ARP1, stronger effect = lower value 1.01 | locus YHR142W, strain chs7, stronger effect = lower value 0.943 | locus YHR200W, strain rpn10, stronger effect = lower value 0.979 | locus YIL066C, strain RNR3, stronger effect = lower value 1.02 | locus YIL073C, strain SPO22, stronger effect = lower value 0.951 | locus YIL125W, strain kgd1, stronger effect = lower value 0.988 | locus YIR030C, strain dcg1, stronger effect = lower value 0.978 | locus YJL092W, strain hpr5, stronger effect = lower value 0.981 | locus YJL095W, strain BCK1 (second series), stronger effect = lower value 0.98 | locus YJL095W, strain BCK1, stronger effect = lower value 0.977 and 1.03 | locus YJL115W, strain asf1, stronger effect = lower value 0.994 | locus YJL129C, strain trk1, stronger effect = lower value 0.969 | locus YJL134W, strain LCB3, stronger effect = lower value 1.01 | locus YJL154C, strain vps35, stronger effect = lower value 0.986 | locus YJL164C, strain tpk1, stronger effect = lower value 0.966 | locus YJL166W, strain qcr8, stronger effect = lower value 0.963 | locus YJL168C, strain set2, stronger effect = lower value 0.99 | locus YJL187C, strain SWE1 (second series), stronger effect = lower value 0.987 | locus YJL187C, strain SWE1, stronger effect = lower value 0.984 | locus YJR043C, strain POL32, stronger effect = lower value 0.994 | locus YJR066W, strain TOR1, stronger effect = lower value 0.989 | locus YKL009W, strain mrt4, stronger effect = lower value 0.951 | locus YKL068W, stronger effect = lower value 1 | locus YKL085W, strain MDH1 (second series), stronger effect = lower value 1.01 | locus YKL085W, strain MDH1, stronger effect = lower value 1.01 | locus YKL160W, strain elf1, stronger effect = lower value 0.971 | locus YKR001C, strain vps1, stronger effect = lower value 0.963 | locus YKR026C, strain gcn3, stronger effect = lower value 0.976 | locus YKR091W, strain srl3, stronger effect = lower value 0.982 | locus YLL001W, strain dnm1, stronger effect = lower value 0.945 | locus YLL026W, stronger effect = lower value 0.976 | locus YLL041C, strain sdh2, stronger effect = lower value 0.986 | locus YLR027C, strain aat2, stronger effect = lower value 0.973 | locus YLR039C, strain RIC1, stronger effect = lower value 1.05 | locus YLR058C, strain SHM2, stronger effect = lower value 1 | locus YLR102C, strain apc9, stronger effect = lower value 0.998 | locus YLR113W, strain HOG1, stronger effect = lower value 0.933 | locus YLR221C, strain rsa3, stronger effect = lower value 0.953 | locus YLR258W, strain gsy2, stronger effect = lower value 0.978 | locus YLR262C, strain YPT6 (second series), stronger effect = lower value 0.969 | locus YLR262C, strain YPT6, stronger effect = lower value 1.09 | locus YLR268W, strain sec22, stronger effect = lower value 0.949 | locus YLR320W, strain mms22, stronger effect = lower value 0.939 | locus YLR330W, strain CHS5, stronger effect = lower value 1 | locus YLR342W, strain FKS1 (second series), stronger effect = lower value 0.997 | locus YLR342W, strain FKS1, stronger effect = lower value 0.987 | locus YLR357W, strain rsc2, stronger effect = lower value 0.941 | locus YLR370C, strain arc18, stronger effect = lower value 0.982 | locus YLR371W, strain rom2, stronger effect = lower value 0.985 | locus YLR384C, strain iki3, stronger effect = lower value 1 | locus YLR418C, strain cdc73, stronger effect = lower value 0.888 | locus YML016C, strain PPZ1, stronger effect = lower value 1.02 | locus YML032C, strain rad52, stronger effect = lower value 0.977 | locus YML120C, strain ndi1, stronger effect = lower value 0.991 | locus YML124C, strain tub3, stronger effect = lower value 0.98 | locus YMR058W, strain fet3, stronger effect = lower value 0.981 | locus YMR078C, strain ctf18, stronger effect = lower value 0.979 | locus YMR125W, strain sto1, stronger effect = lower value 0.99 | locus YMR129W, stronger effect = lower value 0.989 | locus YMR205C, strain PFK2, stronger effect = lower value 0.957 | locus YMR223W, strain ubp8, stronger effect = lower value 0.978 | locus YMR231W, strain pep5, stronger effect = lower value 0.992 | locus YMR307W, strain GAS1, stronger effect = lower value 0.951 and 1.01 | locus YNL067W, strain RPL9B, stronger effect = lower value 0.966 | locus YNL071W, strain lat1, stronger effect = lower value 0.979 | locus YNL128W, strain TEP1, stronger effect = lower value 1 | locus YNL153C, strain GIM3, stronger effect = lower value 0.982 and 1.04 | locus YNL175C, strain NOP13, stronger effect = lower value 0.994 | locus YNL183C, strain NPR1, stronger effect = lower value 0.993 | locus YNL197C, strain WHI3, stronger effect = lower value 0.979 | locus YNL209W, strain ssb2, stronger effect = lower value 0.99 | locus YNL224C, strain SQS1, stronger effect = lower value 1 | locus YNL233W, strain BNI4, stronger effect = lower value 0.966 | locus YNL248C, strain rpa49, stronger effect = lower value 0.97 | locus YNL250W, strain rad50, stronger effect = lower value 1.01 | locus YNL271C, strain bni1, stronger effect = lower value 0.985 | locus YNL298W, strain CLA4, stronger effect = lower value 0.997 | locus YNL307C, strain MCK1, stronger effect = lower value 0.97 | locus YNL322C, strain KRE1 (second series), stronger effect = lower value 0.966 | locus YNL322C, strain KRE1, stronger effect = lower value 1 | locus YNR049C, strain mso1, stronger effect = lower value 0.985 | locus YNR052C, strain pop2, stronger effect = lower value 0.988 | locus YOL006C, strain TOP1, stronger effect = lower value 0.931 | locus YOL012C, strain htz1 0.695 | locus YOL147C, strain pex11, stronger effect = lower value 0.982 | locus YOR001W, strain rrp6, stronger effect = lower value 1 | locus YOR061W, strain CKA2, stronger effect = lower value 1.02 | locus YOR069W, strain VPS5, stronger effect = lower value 1.01 | locus YOR070C, strain gyp1, stronger effect = lower value 0.982 | locus YOR080W, strain dia2, stronger effect = lower value 0.98 | locus YOR083W, strain WHI5 (second series), stronger effect = lower value 1.05 | locus YOR083W, strain WHI5, stronger effect = lower value 0.945 | locus YOR106W, strain vam3, stronger effect = lower value 0.954 | locus YOR136W, strain idh2, stronger effect = lower value 0.97 | locus YOR144C, strain elg1, stronger effect = lower value 0.985 | locus YOR184W, strain ser1, stronger effect = lower value 0.935 | locus YOR231W, strain MKK1, stronger effect = lower value 1.03 | locus YOR265W, strain rbl2, stronger effect = lower value 0.985 | locus YOR270C, strain vph1, stronger effect = lower value 0.913 | locus YOR290C, strain snf2, stronger effect = lower value 0.902 | locus YOR316C, strain cot1, stronger effect = lower value 0.986 | locus YPL051W, strain arl3, stronger effect = lower value 0.988 | locus YPL055C, strain LGE1, stronger effect = lower value 0.958 | locus YPL078C, strain atp4, stronger effect = lower value 0.956 | locus YPL106C, strain sse1, stronger effect = lower value 0.935 | locus YPL240C, strain hsp82, stronger effect = lower value 1 | locus YPL241C, strain CIN2, stronger effect = lower value 1 | locus YPL256C, strain CLN2, stronger effect = lower value 0.992 | locus YPR119W, strain clb2, stronger effect = lower value 0.984 | locus YPR141C, strain kar3, stronger effect = lower value 0.997 | locus YPR163C, strain tif3, stronger effect = lower value 0.982 | locus YPR167C, strain met16, stronger effect = lower value 0.984 | strain wtn01, stronger effect = lower value 0.953

Reference: PubChem BioAssay AID1159580 (chemical genetic matrix, 2015)
